# Records with an inconclusive call do not appear. Entries that show only a call come without a potency. Values without a mark were called inactive. Activity calls are given as the source filed them. The call rests on the fitted dose curve; in most records, active means well fitted curve in the direction sought with a large enough effect in the repeat runs; inconclusive means weak or mixed curves; inactive means no such curve, though single readings can be large; an effect the other way counts as inactive or inconclusive.
# Experiments:
# [1] = molecular target: Cytochrome P450 1A2 (Homo sapiens) (UniProt P05177); experiment: Cytochrome P450 Family 1 Subfamily A Member 2 (CYP1A2) small molecule antagonists: luciferase reporter qHTS assay (AID 1671199); details: P450-Glo CYP1A2 enzyme, luciferin luminescence, 1 h; series mostly up to 115 µM
# Procedure, shortened: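 Luminescence readout (relative luminescence units) after luciferin detection reagent, 20 min RT. Preceded by 1 h room-temperature CYP1A2 reaction with NADPH regeneration solution following 10 min compound preincubation with enzyme and proluciferin substrate. Furafylline positive control.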
# [2] = molecular target: Voltage-gated inwardly rectifying potassium channel KCNH2 (Homo sapiens) (UniProt Q12809); experiment: Human Ether-a-go-go-Related Gene (hERG) channel small molecule antagonists: fluorescence cell-based qHTS assay (AID 1671200); details: hERG-U2OS cells, FluxOR thallium flux fluorescence; series mostly up to 76.8 µM;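 on activity change, negative = inhibition: hERG-expressing U2OS cells given a thallium stimulus after FluxOR II dye loading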
# Procedure, shortened: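 hERG-U2OS cells plated overnight at 37 C, loaded with FluxOR II dye 1 h at RT in dark; after 10 min, thallium stimulus added. Fluorescence (480/540 nm) read kinetically for 2 min at 1 s intervals.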
# [3] = molecular target: Cytochrome P450 3A4 (Homo sapiens) (UniProt P08684); experiment: Cytochrome P450 Family 3 Subfamily A Member 4 (CYP3A4) small molecule antagonists: luciferase reporter qHTS assay (AID 1671201); details: P450-Glo CYP3A4 enzyme, luciferin luminescence, 1 h; series mostly up to 115 µM
# Procedure, shortened: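 P450-Glo CYP3A4 luminescent assay: compounds preincubated 10 min at room temperature with enzyme and proluciferin substrate, NADPH regeneration added, 1 h room-temperature reaction, stopped with luciferin detection reagent; luminescence read after 20 min. Ketoconazole positive control.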
# Further: nearly all actives have a fitted effect of over 50% in size.
# Potency means the concentration at half of the fitted maximal effect.
# Chain of Voltage-gated inwardly rectifying potassium channel KCNH2 (Homo sapiens) (Q12809 whole entry, looked up): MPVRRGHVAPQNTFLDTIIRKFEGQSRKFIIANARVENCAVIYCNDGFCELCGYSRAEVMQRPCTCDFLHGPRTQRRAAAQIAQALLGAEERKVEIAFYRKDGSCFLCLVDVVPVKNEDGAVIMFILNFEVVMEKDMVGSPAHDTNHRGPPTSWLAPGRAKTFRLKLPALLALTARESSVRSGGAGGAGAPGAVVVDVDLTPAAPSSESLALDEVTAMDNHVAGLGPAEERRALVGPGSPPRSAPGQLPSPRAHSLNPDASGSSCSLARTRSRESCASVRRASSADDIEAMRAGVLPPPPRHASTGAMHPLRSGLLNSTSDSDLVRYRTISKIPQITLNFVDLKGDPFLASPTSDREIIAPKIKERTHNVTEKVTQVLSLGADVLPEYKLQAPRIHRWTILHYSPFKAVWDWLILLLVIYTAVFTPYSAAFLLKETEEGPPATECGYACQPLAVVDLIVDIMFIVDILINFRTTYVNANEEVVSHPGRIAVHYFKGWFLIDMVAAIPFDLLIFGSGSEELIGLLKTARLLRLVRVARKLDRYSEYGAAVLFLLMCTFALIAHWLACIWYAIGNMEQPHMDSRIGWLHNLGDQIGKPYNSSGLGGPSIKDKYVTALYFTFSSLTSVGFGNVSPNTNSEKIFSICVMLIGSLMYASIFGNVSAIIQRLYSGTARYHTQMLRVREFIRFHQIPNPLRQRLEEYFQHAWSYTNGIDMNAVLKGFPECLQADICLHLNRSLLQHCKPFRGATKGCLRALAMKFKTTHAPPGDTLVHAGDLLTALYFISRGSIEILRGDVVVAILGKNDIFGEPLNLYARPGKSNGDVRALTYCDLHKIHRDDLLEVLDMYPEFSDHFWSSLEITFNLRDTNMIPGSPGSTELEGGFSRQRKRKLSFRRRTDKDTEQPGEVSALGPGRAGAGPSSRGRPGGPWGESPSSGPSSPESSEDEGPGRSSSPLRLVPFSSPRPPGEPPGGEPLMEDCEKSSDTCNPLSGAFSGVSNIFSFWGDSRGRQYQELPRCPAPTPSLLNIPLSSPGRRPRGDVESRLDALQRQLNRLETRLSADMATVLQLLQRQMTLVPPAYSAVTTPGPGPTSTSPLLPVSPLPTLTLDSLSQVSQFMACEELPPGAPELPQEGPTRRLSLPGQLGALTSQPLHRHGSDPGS
# Chain of Cytochrome P450 1A2 (Homo sapiens) (P05177 whole entry, looked up): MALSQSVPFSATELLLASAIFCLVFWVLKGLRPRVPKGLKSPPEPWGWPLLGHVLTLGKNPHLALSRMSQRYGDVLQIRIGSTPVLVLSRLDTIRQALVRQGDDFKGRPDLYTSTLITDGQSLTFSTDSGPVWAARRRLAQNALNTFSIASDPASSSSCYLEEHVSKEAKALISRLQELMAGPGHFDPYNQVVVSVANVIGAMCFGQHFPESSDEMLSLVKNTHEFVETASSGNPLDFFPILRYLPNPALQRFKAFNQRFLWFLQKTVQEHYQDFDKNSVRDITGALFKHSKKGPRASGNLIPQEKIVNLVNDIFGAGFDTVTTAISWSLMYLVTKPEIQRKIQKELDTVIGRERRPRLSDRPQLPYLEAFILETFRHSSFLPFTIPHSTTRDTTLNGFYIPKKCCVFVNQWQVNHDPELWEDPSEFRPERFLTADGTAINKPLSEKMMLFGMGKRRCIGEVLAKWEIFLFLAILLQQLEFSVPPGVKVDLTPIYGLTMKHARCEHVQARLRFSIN
# Chain of Cytochrome P450 3A4 (Homo sapiens) (P08684 whole entry, looked up): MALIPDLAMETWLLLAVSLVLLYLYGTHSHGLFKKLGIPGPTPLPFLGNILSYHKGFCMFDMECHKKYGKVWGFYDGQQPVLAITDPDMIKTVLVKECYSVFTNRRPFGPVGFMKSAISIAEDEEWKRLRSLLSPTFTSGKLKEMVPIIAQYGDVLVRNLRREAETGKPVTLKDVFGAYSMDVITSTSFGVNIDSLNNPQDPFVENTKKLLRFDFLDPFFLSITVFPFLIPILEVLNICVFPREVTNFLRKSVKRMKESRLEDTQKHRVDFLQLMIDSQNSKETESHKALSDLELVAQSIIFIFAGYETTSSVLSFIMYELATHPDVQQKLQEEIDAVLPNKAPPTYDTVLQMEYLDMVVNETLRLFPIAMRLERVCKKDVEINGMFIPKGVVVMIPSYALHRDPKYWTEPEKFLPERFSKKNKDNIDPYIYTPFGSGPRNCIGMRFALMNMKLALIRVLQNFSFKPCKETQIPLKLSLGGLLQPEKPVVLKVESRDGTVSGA
smiles,measurement,setting,value
Cc1cc(=O)oc2cc(O)cc(O)c12,Potency,[1],25.3 µM (active)
same,Potency,[2],inactive
same,Potency,[3],20.1 µM (active)
Sc1nc2ccccc2s1,Potency,[2],inactive
same,Potency,[3],inactive
C=C(C)C(=O)OCCCCCCCCCC,Potency,[1],inactive
same,Potency,[2],inactive
same,Potency,[3],inactive
Oc1c(I)cc(Cl)c2cccnc12,Potency,[2],inactive
O=C1C(c2[nH]c3ccc(S(=O)(=O)O)cc3c2O)=Nc2ccc(S(=O)(=O)O)cc21,Potency,[2],inactive
same,Potency,[3],inactive
CC(C)(C)CC(C)(C)c1ccc(Nc2ccc(C(C)(C)CC(C)(C)C)cc2)cc1,"activity change, negative = inhibition",[2],0.578% [at 6.97 µM]
same,"activity change, negative = inhibition",[3],-20% [at 10.5 µM]
C1CCC(SSC2CCCCC2)CC1,Potency,[1],25.2 µM (active)
same,Potency,[2],inactive
same,Potency,[3],inactive
O=C(Oc1ccccc1)Oc1ccccc1,Potency,[1],35.4 µM (active)
same,Potency,[2],inactive
same,Potency,[3],inactive
CCC(=O)C(=O)CC,Potency,[1],inactive
same,Potency,[2],inactive
same,Potency,[3],5.88 µM (active)
CCCCCc1ccc(Cl)cc1,Potency,[1],inactive
same,Potency,[3],inactive
C=CCCC(=O)/C=C/C1C(C)=CCCC1(C)C (stereo not drawn),Potency,[1],inactive
same,Potency,[3],17.8 µM (active)
CC(C)CCCCCOC(=O)CCS,Potency,[1],39.9 µM (active)
same,Potency,[2],inactive
same,Potency,[3],inactive
Oc1cc(Cl)cc(Cl)c1Cl,Potency,[1],16.3 µM (active)
same,Potency,[2],inactive
same,Potency,[3],inactive
O=C(O)Cc1ccccc1Nc1c(Cl)cccc1Cl,Potency,[1],inactive
same,Potency,[2],inactive
same,Potency,[3],inactive
CC(C(=O)O)c1ccc2c(c1)[nH]c1ccc(Cl)cc12 (stereo not drawn),Potency,[2],inactive
same,Potency,[3],inactive
O=C(O)O,"activity change, negative = inhibition",[2],0.334% [at 6.97 µM]
same,"activity change, negative = inhibition",[3],0.224% [at 10.5 µM]
Cc1cc(C(C)(C)C)c(O)c(C)c1Cn1c(=O)n(Cc2c(C)cc(C(C)(C)C)c(O)c2C)c(=O)n(Cc2c(C)cc(C(C)(C)C)c(O)c2C)c1=O,Potency,[1],31.7 µM (active)
same,Potency,[2],inactive
same,Potency,[3],7.97 µM (active)
C=Cc1ccccc1C=C,Potency,[2],inactive
same,Potency,[3],inactive
O=S(=O)(O)c1ccccc1/C=C/c1ccc(-c2ccc(/C=C/c3ccccc3S(=O)(=O)O)cc2)cc1,Potency,[1],inactive
same,Potency,[2],inactive
same,Potency,[3],inactive
CCC(C)[O-].CCC(C)[O-].CCOC(=O)/C=C(/C)[O-].[Al+3],Potency,[2],inactive
Cc1ccc(C(C)C)cc2c(C)ccc1-2,Potency,[2],inactive
OCCN1CCN(CCCN2c3ccccc3Sc3ccc(C(F)(F)F)cc32)CC1,Potency,[2],3.38 µM (active)
FC(F)(F)c1cccc(Cl)c1,Potency,[1],inactive
same,Potency,[2],inactive
same,Potency,[3],inactive
C=CC(=O)Nc1cc2c(Nc3ccc(F)c(Cl)c3)ncnc2cc1OCCCN1CCOCC1,Potency,[1],inactive
same,Potency,[2],inactive
same,Potency,[3],12.3 µM (active)
CC(C)(C)c1ccc(C(O)CCCN2CCC(C(O)(c3ccccc3)c3ccccc3)CC2)cc1 (stereo not drawn),Potency,[1],inactive
same,Potency,[3],inactive
COc1cccc2c1C(=O)c1c(O)c3c(c(O)c1C2=O)C[C@@](O)(C(C)=O)C[C@@H]3O[C@H]1C[C@H](N)[C@H](O)[C@H](C)O1,Potency,[2],inactive
CCN(CC)C(=O)c1cc(S(=O)(=O)Cc2ccccc2)c(N2CCC(c3ccccc3)CC2)cc1N(CC)CCN(C)C,Potency,[1],inactive
same,Potency,[2],1.72 µM (active)
same,Potency,[3],0.125 µM (active)
O=C(O)CN(CCN(CC(=O)O)CC(=O)O)CC(=O)O,"activity change, negative = inhibition",[2],-1.4% [at 2.72 µM]
CC(C)(c1cc(Br)c(OCC(Br)CBr)c(Br)c1)c1cc(Br)c(OCC(Br)CBr)c(Br)c1 (stereo not drawn),Potency,[2],inactive
same,Potency,[3],inactive
OC1CCC(C2CCCCC2)CC1 (stereo not drawn),Potency,[1],35.6 µM (active)
same,Potency,[2],inactive
same,Potency,[3],inactive
O=[N+]([O-])c1ccc(F)c(Cl)c1,Potency,[2],inactive
same,Potency,[3],inactive
CCC(CC)C(C)CCOC(C)=O (stereo not drawn),Potency,[1],inactive
same,Potency,[2],inactive
same,Potency,[3],inactive
